Test results from PubChem BioAssay AID1159580 (chemical genetic matrix, 2015).
Where “and” joins values, the source holds several entries; their conditions need not be identical. Identical values can stand only once. Out of some 5,500 compounds screened, about 2,000 (36%) were called active. Another 18% or so got no clear call; they are omitted. No stated cut-off is given here; in the data, active means normalized growth mostly below about 0.91 (no sharp cut-off); inconclusive means no clear call, values can overlap the other calls; inactive means mostly above about 0.92. Some of the results follow.

Test: chemical genetic growth profiling, strain panel (AID 1159580);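 further: tested at 20 µM; growth read once vehicle control cultures reached saturation at 30 °C; 1 = growth at the plate median or of vehicle wells; lower values mean less growth of the strain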
Details: growth OD

Measured: normalized growth

NS(=O)(=O)c1cc2c(cc1Cl)NC(C1CC3C=CC1C3)NS2(=O)=O (stereo unspecified)
inactive: S. cerevisiae deletion strains, locus YJR075W, strain HOC1, active compounds read low 1.02 and 1.01 | S. cerevisiae deletion strains, locus YKL009W, strain mrt4, active compounds read low 0.979 | S. cerevisiae deletion strains, locus YKL068W, active compounds read low 0.995 | S. cerevisiae deletion strains, locus YKL085W, strain MDH1 (second series), active compounds read low 0.946 | S. cerevisiae deletion strains, locus YKL085W, strain MDH1, active compounds read low 0.946 | S. cerevisiae deletion strains, locus YKL160W, strain elf1, active compounds read low 1.01 | S. cerevisiae deletion strains, locus YKL190W, strain CNB1, active compounds read low 0.991 | S. cerevisiae deletion strains, locus YKR001C, strain vps1, active compounds read low 0.997 | S. cerevisiae deletion strains, locus YKR026C, strain gcn3, active compounds read low 0.976 | S. cerevisiae deletion strains, locus YKR091W, strain srl3, active compounds read low 0.989 | S. cerevisiae deletion strains, locus YLL001W, strain dnm1, active compounds read low 0.987 | S. cerevisiae deletion strains, locus YLL026W, active compounds read low 0.988 | S. cerevisiae deletion strains, locus YLL041C, strain sdh2, active compounds read low 0.997 | S. cerevisiae deletion strains, locus YLR027C, strain aat2, active compounds read low 0.995 | S. cerevisiae deletion strains, locus YLR039C, strain RIC1, active compounds read low 0.981 | S. cerevisiae deletion strains, locus YLR058C, strain SHM2, active compounds read low 0.979 | S. cerevisiae deletion strains, locus YLR102C, strain apc9, active compounds read low 0.984 | S. cerevisiae deletion strains, locus YLR113W, strain HOG1, active compounds read low 1.07 | S. cerevisiae deletion strains, locus YLR221C, strain rsa3, active compounds read low 1 | S. cerevisiae deletion strains, locus YLR258W, strain gsy2, active compounds read low 0.98 | S. cerevisiae deletion strains, locus YLR262C, strain YPT6 (second series), active compounds read low 0.999 | S. cerevisiae deletion strains, locus YLR262C, strain YPT6, active compounds read low 0.962 | S. cerevisiae deletion strains, locus YLR268W, strain sec22, active compounds read low 0.973 | S. cerevisiae deletion strains, locus YLR320W, strain mms22, active compounds read low 0.99 | S. cerevisiae deletion strains, locus YLR330W, strain CHS5, active compounds read low 0.989 | S. cerevisiae deletion strains, locus YLR342W, strain FKS1 (second series), active compounds read low 1.1 | S. cerevisiae deletion strains, locus YLR342W, strain FKS1, active compounds read low 0.995 | S. cerevisiae deletion strains, locus YLR357W, strain rsc2, active compounds read low 0.984 | S. cerevisiae deletion strains, locus YLR370C, strain arc18, active compounds read low 0.992 | S. cerevisiae deletion strains, locus YLR371W, strain rom2, active compounds read low 0.995 | S. cerevisiae deletion strains, locus YLR384C, strain iki3, active compounds read low 0.993 | S. cerevisiae deletion strains, locus YLR418C, strain cdc73, active compounds read low 0.961 | S. cerevisiae deletion strains, locus YML016C, strain PPZ1, active compounds read low 0.998 | S. cerevisiae deletion strains, locus YML032C, strain rad52, active compounds read low 1.02 | S. cerevisiae deletion strains, locus YML120C, strain ndi1, active compounds read low 1 | S. cerevisiae deletion strains, locus YML124C, strain tub3, active compounds read low 1 | S. cerevisiae deletion strains, locus YMR058W, strain fet3, active compounds read low 0.996 | S. cerevisiae deletion strains, locus YMR078C, strain ctf18, active compounds read low 0.986 | S. cerevisiae deletion strains, locus YMR125W, strain sto1, active compounds read low 0.973 | S. cerevisiae deletion strains, locus YMR129W, active compounds read low 0.981 | S. cerevisiae deletion strains, locus YMR205C, strain PFK2, active compounds read low 0.951 | S. cerevisiae deletion strains, locus YMR223W, strain ubp8, active compounds read low 1.05 | S. cerevisiae deletion strains, locus YMR231W, strain pep5, active compounds read low 0.992 | S. cerevisiae deletion strains, locus YMR263W, strain SAP30, active compounds read low 0.988 | S. cerevisiae deletion strains, locus YMR307W, strain GAS1, active compounds read low 1.06 and 1 | S. cerevisiae deletion strains, locus YNL067W, strain RPL9B, active compounds read low 1 | S. cerevisiae deletion strains, locus YNL071W, strain lat1, active compounds read low 0.986 | S. cerevisiae deletion strains, locus YNL128W, strain TEP1, active compounds read low 0.94 | S. cerevisiae deletion strains, locus YNL153C, strain GIM3, active compounds read low 0.981 | S. cerevisiae deletion strains, locus YNL175C, strain NOP13, active compounds read low 0.978 | S. cerevisiae deletion strains, locus YNL183C, strain NPR1, active compounds read low 0.978 | S. cerevisiae deletion strains, locus YNL197C, strain WHI3, active compounds read low 0.982 | S. cerevisiae deletion strains, locus YNL209W, strain ssb2, active compounds read low 1 | S. cerevisiae deletion strains, locus YNL224C, strain SQS1, active compounds read low 0.992 | S. cerevisiae deletion strains, locus YNL233W, strain BNI4, active compounds read low 1 | S. cerevisiae deletion strains, locus YNL248C, strain rpa49, active compounds read low 0.999 | S. cerevisiae deletion strains, locus YNL250W, strain rad50, active compounds read low 0.999 | S. cerevisiae deletion strains, locus YNL271C, strain bni1, active compounds read low 1 | S. cerevisiae deletion strains, locus YNL298W, strain CLA4, active compounds read low 0.988 | S. cerevisiae deletion strains, locus YNL307C, strain MCK1, active compounds read low 1.02 | S. cerevisiae deletion strains, locus YNL322C, strain KRE1 (second series), active compounds read low 1 | S. cerevisiae deletion strains, locus YNL322C, strain KRE1, active compounds read low 0.988 | S. cerevisiae deletion strains, locus YNR049C, strain mso1, active compounds read low 0.989 | S. cerevisiae deletion strains, locus YNR052C, strain pop2, active compounds read low 0.987 | S. cerevisiae deletion strains, locus YOL006C, strain TOP1, active compounds read low 1.02 | S. cerevisiae deletion strains, locus YOL012C, strain htz1 1.21 | S. cerevisiae deletion strains, locus YOL147C, strain pex11, active compounds read low 0.993 | S. cerevisiae deletion strains, locus YOR001W, strain rrp6, active compounds read low 0.997 | S. cerevisiae deletion strains, locus YOR061W, strain CKA2, active compounds read low 0.959 | S. cerevisiae deletion strains, locus YOR069W, strain VPS5, active compounds read low 0.995 | S. cerevisiae deletion strains, locus YOR070C, strain gyp1, active compounds read low 0.993 | S. cerevisiae deletion strains, locus YOR080W, strain dia2, active compounds read low 0.993 | S. cerevisiae deletion strains, locus YOR083W, strain WHI5 (second series), active compounds read low 0.989 | S. cerevisiae deletion strains, locus YOR083W, strain WHI5, active compounds read low 1 | S. cerevisiae deletion strains, locus YOR106W, strain vam3, active compounds read low 1 | S. cerevisiae deletion strains, locus YOR136W, strain idh2, active compounds read low 0.998 | S. cerevisiae deletion strains, locus YOR144C, strain elg1, active compounds read low 0.991 | S. cerevisiae deletion strains, locus YOR184W, strain ser1, active compounds read low 1.06 | S. cerevisiae deletion strains, locus YOR231W, strain MKK1, active compounds read low 1.06 | S. cerevisiae deletion strains, locus YOR265W, strain rbl2, active compounds read low 0.999 | S. cerevisiae deletion strains, locus YOR270C, strain vph1, active compounds read low 0.984 | S. cerevisiae deletion strains, locus YOR290C, strain snf2, active compounds read low 1.01 | S. cerevisiae deletion strains, locus YOR316C, strain cot1, active compounds read low 0.98 | S. cerevisiae deletion strains, locus YPL051W, strain arl3, active compounds read low 0.997 | S. cerevisiae deletion strains, locus YPL055C, strain LGE1, active compounds read low 0.977 | S. cerevisiae deletion strains, locus YPL078C, strain atp4, active compounds read low 0.998 | S. cerevisiae deletion strains, locus YPL106C, strain sse1, active compounds read low 0.96 | S. cerevisiae deletion strains, locus YPL240C, strain hsp82, active compounds read low 0.982 | S. cerevisiae deletion strains, locus YPL241C, strain CIN2, active compounds read low 0.981 and 0.988 | S. cerevisiae deletion strains, locus YPL256C, strain CLN2, active compounds read low 1.04 | S. cerevisiae deletion strains, locus YPR119W, strain clb2, active compounds read low 0.996 | S. cerevisiae deletion strains, locus YPR141C, strain kar3, active compounds read low 0.979 | S. cerevisiae deletion strains, locus YPR163C, strain tif3, active compounds read low 0.997 | S. cerevisiae deletion strains, locus YPR167C, strain met16, active compounds read low 0.977 | S. cerevisiae deletion strains, strain wtn01, active compounds read low 0.969 | S. cerevisiae strains, strain wild type, active compounds read low 0.998
